Shown are actives, neighbours in structure and some others; about 12% of the full set was active somewhere.
WT yeast gro inh: growth inhibition of WT strain, primary screen, mitochondrial fusion inhibitor project, WT and mutant strains, chemical genetic; mitochondrial fusion phenotypic screen; 190,000 compounds, 2.1% hits; inhibition, % at 10 µM; in the data active means inhibition above about 58%; tested in S. cerevisiae
ROMK mod: ROMK potassium channel modulators, primary screen, cell-based, thallium flux, MLSMR library; ATP-sensitive inward rectifier potassium channel 1 (Homo sapiens), P48048; Tet-inducible ROMK, thallium flux fluorescence; actives lie on both sides; B-score at 10 µM; 130,000 compounds, 2% hits;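 active means signal ratio slope over the read window, or its plate-corrected B-score, at least 3 SD from the plate mean, either direction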;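 further: B-score of the F/F0 ratio slope over 7 to 12 s after thallium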
Target sequence (P48048 whole entry, looked up): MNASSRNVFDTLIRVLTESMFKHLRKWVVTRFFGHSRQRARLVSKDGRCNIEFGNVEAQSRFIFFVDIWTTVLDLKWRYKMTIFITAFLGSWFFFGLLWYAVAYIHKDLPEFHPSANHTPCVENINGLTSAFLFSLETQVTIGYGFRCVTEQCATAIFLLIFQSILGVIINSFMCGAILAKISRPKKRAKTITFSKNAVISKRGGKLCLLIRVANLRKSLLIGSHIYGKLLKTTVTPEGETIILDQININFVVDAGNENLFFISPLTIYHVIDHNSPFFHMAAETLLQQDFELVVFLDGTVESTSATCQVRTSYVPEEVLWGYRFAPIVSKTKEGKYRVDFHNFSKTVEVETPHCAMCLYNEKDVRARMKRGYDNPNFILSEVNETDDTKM
KCC2 mod: KCC2 cotransporter modulators, thallium flux, primary screen, cell-based, HEK293 KCC2, FluoZin-2 fluorescence, MLSMR; 190,000 compounds, 2.2% hits; AID 1456, 2008; KCC2 cells, thallium flux FluoZin-2 fluorescence; B-score of Tl+ flux slope (higher = more flux/activation; lower = inhibition) at 10 µM;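 active means thallium flux slope and its plate-corrected score both differing from the plate sample mean at a set confidence after two filtering rounds, in either direction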;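 further: slope of fluorescence scaled to starting intensity during 10 to 20 s after thallium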
Lmaj promast: Leishmania major promastigote growth inhibition, primary screen | Leishmania major promastigotes, resazurin fluorescence viability | inhibition, % at 10 µM | 200,000 compounds, 9% hits; in the data active means inhibition above about 50%;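 further: promastigotes grown with compound for 44 hours at 28 °C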
m-calpain inh: inhibitors of pig calpain II, primary screen, biochemical, fluorogenic peptide substrate, 1536-well | purified calpain II, 30 min | inhibition, % at 16 µM | 220,000 compounds, 0.37% hits;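 active means inhibition above about 50%, limit read from the data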
KCC2 secondary: KCC2 modulators in sodium-free buffer, confirmation, cell-based, HEK293 KCC2, thallium flux, secondary assay; normalised thallium flux (F/F0 slope) at 10 µM; 3,700 compounds, 15% hits; FluoZin2 fluorescence; stronger effect = higher value; shares compounds with KCC2 mod;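 active means thallium flux slope above the same plate's solvent-only control mean plus 3 SD; inconclusive means the two replicate wells disagree; inactive means no significant difference from solvent-only control wells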
KCC2 bumet counter: thallium flux persisting under bumetanide in KCC2 cells, confirmation, counter-screen for KCC2 modulator project, cell-based, HEK293 KCC2, FluoZin2, secondary assay 3; shares compounds with KCC2 mod; HEK293-KCC2 + bumetanide/ouabain; stronger effect = higher value; normalized thallium flux at 10 µM; 3,700 compounds, 49% hits; AID 1714, 2009;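 active means thallium entry rate above the same plate's blocked-transporter control wells by more than 3 SD; inconclusive means the two repeat wells disagree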;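 further: raw slope of fluorescence over initial fluorescence between 10 and 20 s after thallium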
KCC2 sec2: KCC2 modulators without ouabain present, confirmation, cell-based, HEK293 KCC2, thallium flux, FluoZin2, secondary assay 2. 3,700 compounds, 23% hits. shares compounds with KCC2 mod. thallium flux FluoZin2 fluorescence; actives lie on both sides; F/F0 rise rate, 10–20 s post-thallium. AID 1715, 2009. normalized thallium flux at 10 µM;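 active means thallium flux slope more than 3 SD above or below the plate's solvent-only control mean, mostly below; inconclusive means the two repeat wells disagreed; inactive means no significant shift from solvent-only controls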
HEK counter1: thallium flux modulation in parental HEK cells, confirmation, counter-screen for KCC2 modulator project, cell-based, counterscreen 1. shares compounds with KCC2 mod. HEK293 parental cells, thallium flux FluoZin2, ouabain; baseline-ratio fluorescence slope, 10–20 s after thallium. thallium flux rate (normalised fluorescence) at 10 µM. 3,700 compounds, 46% hits. AID 1716, 2009;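 active means thallium flux rate significantly above the same plate's solvent-only control wells, beyond their mean plus 3 SD; inconclusive means the two replicate wells gave conflicting results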
KCC2 retest ouab: KCC2 inhibitors and activators, ouabain retest, confirmation, HEK-KCC2 cells | shares compounds with KCC2 mod | HEK293-KCC2, thallium flux FluoZin2 fluorescence; bidirectional: low = inhibitor, high = activator | raw Tl+ flux slope (below DMSO = inhibition, above = activation) at 10 µM | 3,700 compounds, 48% hits | AID 1717, 2009;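 active means thallium flux slope beyond 3 SD from same-plate DMSO control mean in most replicates, usually higher, sometimes lower; inconclusive means repeat tests gave conflicting results; inactive means no significant difference from controls in most replicates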;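 further: slope of initial-normalized fluorescence between seconds 10 and 20 after thallium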
HEK counter2: native HEK Tl+ uptake effects, second counter-screen – HEK cells, counterscreen 2, counter-screen for KCC2 modulator project, confirmation | shares compounds with KCC2 mod | HEK293 parental, thallium flux FluoZin-2 fluorescence slope | 3,700 compounds, 33% hits | thallium flux slope at 10 µM | AID 1718, 2009;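 active means thallium flux slope above the same plate's solvent-control mean plus 3 SD in both duplicate wells; inconclusive means duplicate wells that disagreed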;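 further: run without ouabain in cells lacking the KCC2 cotransporter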
Each line names hits and unclear results; the compound was inactive in the other large screens (follow-up assays come after a bar, where shown).

O=C(O)/C=C/C(=O)NC1CC1	none (no result: ROMK mod)
CCOC(=O)c1sc(-c2ccc(Cl)cc2)nc1O	KCC2 mod 14.8 (no result: WT yeast gro inh, ROMK mod, Lmaj promast) | KCC2 secondary inactive | KCC2 bumet counter 0.0216 | KCC2 sec2 inactive | HEK counter1 0.0106 | KCC2 retest ouab inactive | HEK counter2 inconclusive
O=C(O)c1ccc(OCc2cn3ccccc3n2)cc1	none (no result: WT yeast gro inh, ROMK mod, Lmaj promast)
O=S(=O)(Nc1nc2ccccc2nc1N1CCN(c2ccccn2)CC1)c1ccc(Cl)cc1	KCC2 mod -3.1, Lmaj promast 66.0 | KCC2 secondary inactive | KCC2 bumet counter inactive | KCC2 sec2 0.0239 | HEK counter1 inactive | KCC2 retest ouab inconclusive | HEK counter2 inactive
C=CCc1ccccc1OCCOc1ccc([N+](=O)[O-])cc1/C=N/NC(N)=O	none
COn1c(SC2CCCCC2)nc2ccccc2c1=O	KCC2 mod 2.6 | KCC2 secondary inconclusive | KCC2 bumet counter 0.014 | KCC2 sec2 inactive | HEK counter1 0.012 | KCC2 retest ouab inconclusive | HEK counter2 inactive
COc1ccc(-c2nnc(-c3ccc(OCC(C)C)cc3)o2)cc1	KCC2 mod -5.53 (no result: ROMK mod) | KCC2 secondary inactive | KCC2 bumet counter inactive | KCC2 sec2 inactive | HEK counter1 inactive | KCC2 retest ouab inactive | HEK counter2 inactive
Cc1ccc(NC(=S)N/N=C2/CCCCc3ccccc32)cc1	KCC2 mod 33 (no result: WT yeast gro inh, ROMK mod, Lmaj promast) | KCC2 secondary inactive | KCC2 bumet counter 0.04 | KCC2 sec2 inconclusive | HEK counter1 0.033 | KCC2 retest ouab 0.033 | HEK counter2 0.031
CCC1(c2ccc(Cl)cc2)NC(=S)N(c2ccc(C)c(C)c2)N1 (configuration not stated)	KCC2 mod 93.1 (no result: WT yeast gro inh, ROMK mod, Lmaj promast) | KCC2 secondary 0.0496 | KCC2 bumet counter 0.12 | KCC2 sec2 0.0445 | HEK counter1 0.102 | KCC2 retest ouab 0.0871 | HEK counter2 0.0376
O=C(CSc1ncnc2c1oc1ccccc12)N1CCCc2ccccc21	none (no result: KCC2 mod) | KCC2 secondary inactive | KCC2 bumet counter inactive | KCC2 sec2 inactive | HEK counter1 inactive | KCC2 retest ouab 0.0163 | HEK counter2 inactive
CCOP(=O)(OCC)C(Nc1cccc(C(F)(F)F)c1)c1ccc(F)cc1 (configuration not stated)	none
COc1ccc(S(=O)(=O)NCCOc2ccccc2)cc1-n1cnnn1	KCC2 mod -3.8 | KCC2 secondary inactive | KCC2 bumet counter inconclusive | KCC2 sec2 0.0249 | HEK counter1 inactive | KCC2 retest ouab 0.0169 | HEK counter2 inactive
CC(C)c1ccc(NCCC(=O)c2ccc(Br)cc2)cc1	none (no result: ROMK mod)
CCCn1nc(C(=O)OCC(=O)c2c(N)n(C)c(=O)n(C)c2=O)c2ccccc2c1=O	none
CCOC(=O)c1cnn(-c2nc(OC)cc(OC)n2)c1C(F)(F)F	KCC2 mod -10.7 (no result: ROMK mod) | KCC2 secondary inactive | KCC2 bumet counter inactive | KCC2 sec2 inactive | HEK counter1 inactive | KCC2 retest ouab inactive | HEK counter2 inactive
Cc1noc(C)c1C(=O)Nc1nc(C23CC4CC(CC(C4)C2)C3)cs1	none (no result: ROMK mod)
O=C(Cn1c(-c2ccccc2)noc1=O)Nc1ccc(N2CCCCCC2)cc1	none (no result: KCC2 mod) | KCC2 secondary inactive | KCC2 bumet counter inactive | KCC2 sec2 inactive | HEK counter1 inactive | KCC2 retest ouab 0.0163 | HEK counter2 inactive
CCC(C)[C@H](N)c1cn([C@@H](CCCCN)C(=O)N2CCNCC2)nn1 (some centres not stated)	none (no result: ROMK mod)
O=S1(=O)CCN(Cc2ccc(Cl)c(C(F)(F)F)c2)CC1	none
CCOC(=O)c1cnc2c(c(C)nn2CC)c1NC1CC1	none
Cc1cc(C(=O)COC(=O)c2ccc3c(c2)OCO3)c(C)n1CC1CCCO1 (configuration not stated)	none
Cc1ccnc(N2CCN(C(=O)CSc3nc4ccccc4nc3N3CCC(C)CC3)CC2)c1	KCC2 mod 4.85 (no result: ROMK mod) | KCC2 secondary inactive | KCC2 bumet counter 0.00873 | KCC2 sec2 inactive | HEK counter1 0.00942 | KCC2 retest ouab inconclusive | HEK counter2 inconclusive
COc1ccc(/C=N/NC(=S)Nc2ccccc2)cc1	KCC2 mod 9.05 | KCC2 secondary inactive | KCC2 bumet counter 0.0306 | KCC2 sec2 inactive | HEK counter1 0.01 | KCC2 retest ouab inconclusive | HEK counter2 inactive
O=C(O)Cc1csc(-c2ccccc2)n1	none
Cc1nn(-c2ccccc2)c(C)c1C(=O)NNC(=O)C(F)(F)F	none (no result: WT yeast gro inh, ROMK mod, Lmaj promast)
S=C(N/N=C/c1ccc2ncccc2c1)Nc1ccccc1	KCC2 mod 6.5 | KCC2 secondary inactive | KCC2 bumet counter 0.0215 | KCC2 sec2 inactive | HEK counter1 0.0112 | KCC2 retest ouab inactive | HEK counter2 0.014
COc1ccc(/C=N/NC(=O)c2cccc(Br)c2)cc1COc1ccccn1	none (no result: WT yeast gro inh, ROMK mod, Lmaj promast)
Cc1c(Nc2cc(N3CCCCCC3)c3nonc3c2[N+](=O)[O-])c(=O)n(-c2ccccc2)n1C	none (no result: KCC2 mod)
